Screening data as filed in PubChem.
ATXN viability: Viability Counterscreen for Primary qHTS for Inhibitors of ATXN expression; S2 cells (HEK-293 line with an ATXN2-luciferase reporter) viability, CellTiter-Fluor protease fluorescence, 24 h; 400,000 compounds, 0.49% hits; AID 651635, 2014; Potency, µM (top dose mostly 56.7 µM), usual class: cytotoxic; further: nearly all actives have a fitted effect of over 40% in size
PINK1 modulator: A Quantitative High throughput Screen to Identify Chemical Modulators of PINK1 Expression; PINK1 immunofluorescence, high-content cytometry, 24 h; Potency, µM (titrated, usually from 76.6 µM), hits mostly activators; 410,000 compounds, 0.2% hits; AID 624263, 2012; active means well fitted activation curve with a large enough effect; inconclusive means small, poorly fitted or top-dose-only effect; cell line not stated here; further: nearly all actives have a fitted effect of over 65% in size
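Readout is PINK1 immunofluorescence, quantified alongside mitochondrial, cell and nuclear markers by laser-scanning microplate cytometry. Cells from a stable line were exposed to compound titrations (5 concentrations) for 24 hours, with CCCP controls.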
IL-1B inflam inh: qHTS for Inhibitors of Inflammasome Signaling: IL-1-beta AlphaLISA Primary Screen; 360,000 compounds, 4.7% hits; activity change, % at 57.5 µM; AID 743279, 2014; THP-1 LPS/ATP IL-1B secretion, AlphaLISA, 16 h; hits give low values; in the data active means activity change below about -50%; inconclusive means mostly about -30% to -49%
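THP-1 cells pretreated 1 hr with compounds (up to 57.5 uM final), then stimulated with LPS (250 ng/mL final) plus ATP (1.25 mM final); secreted IL-1B measured by AlphaLISA after 16 hr, decreased signal indicating inhibition.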
ATXN2 expr inh: Primary qHTS for Inhibitors of ATXN expression. HEK-293 ATXN2-luciferase reporter, luminescence, 24 h. Potency, µM (series often up to 57 µM), actives largely listed as inhibitors. 360,000 compounds, 0.72% hits; further: nearly all actives have a fitted effect of over 55% in size
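ATXN2-luciferase reporter cells (luciferase flanked by upstream and downstream ATXN2 gene portions) were treated 24 h at 37 °C with compounds at up to 57 uM. SteadyGlo luminescence gave expression; GF-AFC fluorescence gave viability.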
SW480 rereplic: A quantitative high throughput screen for small molecules that induce DNA re-replication in SW480 colon adenocarcinoma cells | SW480 DNA re-replication, Hoechst DNA content imaging, 48 h | Potency, µM (highest dose often 46.1 µM), most hits filed as activators | 340,000 compounds, 1.8% hits; further: nearly all actives have a fitted effect of over 55% in size
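Hoechst fluorescence of nuclei (405 nm excitation, 500-530 nm emission) measured by plate-scanning imager after 48 hr compound exposure at 37 C; re-replication scored as increased number of nuclei with elevated intensity.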
MCF10A rereplic: A quantitative high throughput screen for small molecules that induce DNA re-replication in MCF 10a normal breast cells; MCF 10A DNA re-replication, Hoechst nuclear intensity, 48 h; Potency, µM (doses to about 46.1 µM), hits mostly activators; 350,000 compounds, 2.9% hits; further: nearly all actives have a fitted effect of over 50% in size
Of the large screens only hits and unclear results are named; the others gave an inactive call; ! = a repeat was not active. The list is not random: actives were taken first. Their share in the collection is about 7.1%. Unless noted, the call rests on the fitted dose curve; in most records, active means well fitted curve in the direction sought with a large enough effect; inconclusive means small, poorly fitted or top-dose-only effect, or another doubt; inactive means no such curve, though single readings can be large; an effect the other way counts as inactive or inconclusive.

CC1(C)Cc2ccccc2C(COc2ccccc2)=N1	IL-1B inflam inh -72.5, MCF10A rereplic inconclusive
CCOC(=O)c1cc(-c2ccccc2)n(CCCC(=O)Nc2ccc(C)cc2Cl)c1C	none (no result: ATXN viability, IL-1B inflam inh, ATXN2 expr inh, SW480 rereplic, MCF10A rereplic)
Cc1ccc(-c2cc3nc(-c4ccccc4)cc(N)n3n2)cc1	none
Cc1ccc(C)c(-c2ccc(=O)n(C(C)C(=O)Nc3ccccc3C(F)(F)F)n2)c1 (centres undefined)	ATXN viability inconclusive (no result: IL-1B inflam inh, SW480 rereplic, MCF10A rereplic)
O=C(NCc1cn(-c2ccccc2)nc1-c1ccc(F)cc1)c1cccc([N+](=O)[O-])c1	IL-1B inflam inh -75.4, SW480 rereplic inconclusive
CN(C)CCCSc1nc(-c2ccccc2)nc2c1CCC2	IL-1B inflam inh -53.1 (no result: ATXN2 expr inh)
CC(C)(S)C(=O)N[C@@H](CS)C(=O)O	none (no result: PINK1 modulator, IL-1B inflam inh, ATXN2 expr inh, SW480 rereplic, MCF10A rereplic)
O=C(NCCn1cc(SCc2ccc(F)cc2)c2ccccc21)c1c(F)cccc1F	ATXN viability inconclusive, IL-1B inflam inh -60.9, MCF10A rereplic inconclusive
NNC(=O)c1ccc(Cn2cccn2)o1	SW480 rereplic 2.3µM, MCF10A rereplic inconclusive
C=C[C@]1(C)C=C2C(=O)[C@@]3(O)OC(=O)[C@@]4(CCCC(C)(C)[C@H]34)[C@@]2(O)CC1	ATXN viability 1.8µM, IL-1B inflam inh -113, ATXN2 expr inh 1.6µM (no result: SW480 rereplic, MCF10A rereplic)
CCOc1ccc(S(=O)(=O)NCCCn2ccnc2)cc1	ATXN2 expr inh inconclusive, MCF10A rereplic 23.1µM
Cc1cc2c(c(-c3nc4ccccc4s3)c1)OC(CNC(=O)CCc1cccnc1)C2 (centres undefined)	ATXN viability inconclusive (no result: IL-1B inflam inh, ATXN2 expr inh, SW480 rereplic, MCF10A rereplic)
COc1ccc(C(=O)C(CN2CCOCC2)c2ccccc2)cc1F (centres undefined)	ATXN viability inconclusive, IL-1B inflam inh -101.2, ATXN2 expr inh inconclusive, SW480 rereplic inconclusive, MCF10A rereplic 11.6µM
COc1ccc(-c2c(-c3cc(OC)c(OC)c(OC)c3)noc2C)cn1	ATXN viability inconclusive, SW480 rereplic 7.3µM, MCF10A rereplic 1.6µM
Cc1ccc2nc(-c3cccc(SC4CCCCC4)c3)c(NC3CCCCC3)n2c1	none
Cc1ccc(NC(=O)C(OC(=O)c2ccc(F)cc2)c2ccccc2)cc1Cl (centres undefined)	none
C/C(=N\Nc1ccc(Cl)c(Cl)c1)c1ccc(-n2ccnc2)cc1	ATXN viability inconclusive, IL-1B inflam inh -65.1, ATXN2 expr inh inconclusive, SW480 rereplic inconclusive, MCF10A rereplic inconclusive
COC(=O)c1cc(Cl)c(NC(=O)c2ccc(C(C)(C)C)cc2)cc1OC	PINK1 modulator inconclusive, MCF10A rereplic 9.2µM
COc1cccc(CNC(=O)CN2C(=O)CCn3nc(-c4cn(C)c5ccccc45)cc32)c1OC	none (no result: IL-1B inflam inh, SW480 rereplic, MCF10A rereplic)
Cc1noc(C)c1COc1cccc(C(=O)OC(C)C(=O)Nc2ccc3c(c2)OCO3)c1 (centres undefined)	ATXN viability inconclusive, PINK1 modulator inconclusive, SW480 rereplic inconclusive, MCF10A rereplic 15µM
NC(=S)c1cc2cc(Br)ccc2oc1=O	none
O=C(NC(Nc1nc2ccc([N+](=O)[O-])cc2s1)(C(F)(F)F)C(F)(F)F)c1cccnc1	ATXN viability inconclusive, PINK1 modulator inconclusive, IL-1B inflam inh -69.8, ATXN2 expr inh inconclusive
O=C1/C(=C\c2cccs2)N=C(c2cccs2)N1Nc1ccccc1	PINK1 modulator inconclusive, IL-1B inflam inh -60.9, SW480 rereplic inconclusive
CCN1CCN(Cc2ccc(NC(=O)c3ccc(C)c(NC(=O)c4ccc5n[nH]nc5c4)c3)cc2C(F)(F)F)CC1	none
COc1cc(OC)c(N(C)C(=O)c2cn(C3CCCC3)c(=O)c3c2c2ccccc2n3C)cc1Cl	none (no result: ATXN viability, IL-1B inflam inh, ATXN2 expr inh, SW480 rereplic, MCF10A rereplic)
COc1ccccc1CNC(=O)c1cccc(S(=O)(=O)N2CCN(c3ccc(F)cc3)CC2)c1	none (no result: ATXN2 expr inh)
COC(=O)c1sccc1S(=O)(=O)N(CC(=O)NCc1ccccc1)c1ccc(C)cc1	ATXN viability inconclusive (no result: IL-1B inflam inh, SW480 rereplic, MCF10A rereplic)
O=S(=O)(c1ccc(Cl)c(Cl)c1)c1snnc1-c1ccccc1	ATXN viability 13µM, IL-1B inflam inh -116, ATXN2 expr inh 28µM, SW480 rereplic 1.3µM, MCF10A rereplic 4.6µM
COc1cc2c(cc1OC)C(SC)=NC(C)(C)C2	ATXN viability inconclusive, IL-1B inflam inh -102, ATXN2 expr inh inconclusive (no result: PINK1 modulator)
COC(=O)CNC(=O)COC(=O)/C=C/c1ccc2ccccc2n1	IL-1B inflam inh -103.3, SW480 rereplic inconclusive, MCF10A rereplic inconclusive
CCc1ccc(-n2nc(C)c3c(C(=O)Nc4cc(OC)cc(OC)c4)cc(C)nc32)cc1	none (no result: IL-1B inflam inh, SW480 rereplic, MCF10A rereplic)
CCCCCCCCCCOC(=O)Cn1c(COc2ccccc2OC)[n+](C)c2ccccc21	ATXN viability inconclusive, IL-1B inflam inh -91, ATXN2 expr inh inconclusive, SW480 rereplic inconclusive, MCF10A rereplic 5.8µM
COc1ccc2c(c1)c1c(c(=O)n(-c3ccccc3)c(=O)n1CC(=O)Nc1ccc(F)cc1)n2C	none (no result: IL-1B inflam inh, SW480 rereplic, MCF10A rereplic)
COc1c(O[C@@H]2O[C@H](CO)[C@@H](O)[C@H](O)[C@H]2O)cc2c(c1OC)-c1ccc(SC)c(=O)cc1C(NC(C)=O)CC2 (some centres undefined)	SW480 rereplic inconclusive
CCN1CCN(C(c2cccc(Cl)c2)c2c(O)cc(C)n(CCOC)c2=O)CC1 (centres undefined)	none (no result: ATXN viability, IL-1B inflam inh, ATXN2 expr inh, SW480 rereplic, MCF10A rereplic)
COc1cc(/C=C2/SC(=NCc3ccccc3)N(Cc3ccccc3)C2=O)ccc1O	MCF10A rereplic 5.8µM
O=C(c1cc([N+](=O)[O-])ccc1Cl)N1CCN(Cc2ccccc2)CC1	IL-1B inflam inh -53.1, MCF10A rereplic inconclusive
CCOc1ccc(CCN2C(=O)C(=O)N([C@@H](Cc3ccccc3)CN3CCC[C@H]3CN3C(=O)C(=O)NC[C@@H]3Cc3ccccc3)C[C@@H]2CC(C)C)cc1	ATXN viability inconclusive, IL-1B inflam inh -79, ATXN2 expr inh inconclusive (no result: SW480 rereplic, MCF10A rereplic)
O=C(NCC(=O)N1CC=C(c2ccccc2)CC1)c1ccc(OC(F)F)cc1	SW480 rereplic inconclusive, MCF10A rereplic 8.2µM (no result: ATXN2 expr inh)
Cc1ccc2nc(-c3ccc(NC(=O)COc4ccc(Cl)c(C)c4)cc3)sc2c1	none (no result: ATXN viability, IL-1B inflam inh, ATXN2 expr inh, SW480 rereplic, MCF10A rereplic)
CCc1ccc(CNC(=O)c2cnc3sc(N(CC)CC)nn3c2=O)cc1	none (no result: ATXN viability, IL-1B inflam inh, ATXN2 expr inh, SW480 rereplic, MCF10A rereplic)
COc1ccccc1/C=C/C(=O)OCCN1C(=O)c2ccccc2C1=O	none (no result: ATXN2 expr inh)
CCC(C)(C)NC(=O)c1ccc(Sc2nncn2C)c([N+](=O)[O-])c1	none
Cc1ccc(CSCC(=O)N2CCCC2)cc1	MCF10A rereplic inconclusive
O=C(Nc1nc(=O)c2ccccc2s1)c1ccc(F)cc1	IL-1B inflam inh -99.3, MCF10A rereplic inconclusive
O=C(Nc1ccc(Nc2ccccc2)cc1)c1c(Cl)cccc1Cl	ATXN viability inconclusive, IL-1B inflam inh -87.5, MCF10A rereplic 23.1µM
CCN(CC)c1ccc(SS(=O)(=O)O)cc1	IL-1B inflam inh -71.4!
CS(=O)(=O)N1CCN(/[N+]([O-])=N/Oc2ccc([N+](=O)[O-])cc2[N+](=O)[O-])CC1	none (no result: ATXN viability, IL-1B inflam inh, ATXN2 expr inh, SW480 rereplic, MCF10A rereplic)
